# Laboratory results taken from the supplement of paper PMC6555819.
# Tests used:
# Assay in all cases: PBM binding z-score (relative to random genomic background probes); higher = stronger binding; sequences stand for … in GC…GCGATTGACAGCGTAGAATGAAGG
# [1] = tested on: PPARg:RXRa DBDmut IVT, anti-RXR (DBD mutation: RXRa K156A/R161A, NR concentration 270 nM, RXRa partner concentration 90 nM)
# Procedure, shortened: (§1)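 For binding z-scores, the reference was random background probes on custom Agilent 4×180K protein-binding microarrays. These arrays were incubated 1 h with ligand-free nuclear receptor dimers in PBS pH 7.4, 2% milk, 0.02% Triton X-100, 1 mM DTT, 0.2 mg/mL BSA and 0.4 mg/ml salmon testes DNA. Fluorescence was scanned after antibody detection of each partner (one per run) and regression-normalized.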
# [2] = tested on: PPARg:RXRa IVT, anti-PPARg (NR concentration 270 nM, RXRa partner concentration 90 nM)
# Procedure, shortened: as §1
# [3] = tested on: PPARg DBDmut:RXRa IVT, anti-PPARg (DBD mutation: PPARg1 K132A/R137A, NR concentration 270 nM, RXRa partner concentration 90 nM)
# Procedure, shortened: as §1
# [4] = tested on: PPARg DBDmut IVT, anti-PPARg (DBD mutation: PPARg1 K132A/R137A, NR concentration 270 nM)
# Procedure, shortened: as §1
# [5] = tested on: PPARg homodimer (NR concentration 180 nM)
# Procedure, shortened: as §1
# [6] = tested on: PXR:RXRa (NR concentration 270 nM, RXRa partner concentration 90 nM)
# Procedure, shortened: as §1
# [7] = tested on: PXR homodimer (NR concentration 270 nM)
# Procedure, shortened: as §1
# [8] = tested on: RARa:RXR (NR concentration 270 nM, RXRa partner concentration 90 nM)
# Procedure, shortened: as §1
# [9] = tested on: RARa homodimer (NR concentration 270 nM)
# Procedure, shortened: as §1
# [10] = tested on: RARb:RXRa (NR concentration 270 nM, RXRa partner concentration 90 nM)
# Procedure, shortened: as §1
# [11] = tested on: RARb homodimer (NR concentration 270 nM)
# Procedure, shortened: as §1
# [12] = tested on: RARg:RXRa (NR concentration 270 nM, RXRa partner concentration 90 nM)
# Procedure, shortened: as §1
# [13] = tested on: RARg homodimer (NR concentration 270 nM)
# Procedure, shortened: as §1
# [14] = tested on: RXRa DBDmut IVT, anti-RXR (DBD mutation: RXRa K156A/R161A, NR concentration 90 nM)
# Procedure, shortened: as §1
# [15] = tested on: RXRa homodimer (NR concentration 180 nM)
# Procedure, shortened: as §1
# [16] = tested on: THRa:RXRa (NR concentration 90 nM, RXRa partner concentration 90 nM)
# Procedure, shortened: as §1
# [17] = tested on: THRa homodimer (NR concentration 90 nM)
# Procedure, shortened: as §1
# [18] = tested on: VDR:RXRa (NR concentration 270 nM, RXRa partner concentration 90 nM)
# Procedure, shortened: as §1
# [19] = tested on: VDR homodimer (NR concentration 270 nM)
# Procedure, shortened: as §1
Sequence,PBM binding z-score [1],PBM binding z-score [2],PBM binding z-score [3],PBM binding z-score [4],PBM binding z-score [5],PBM binding z-score [6],PBM binding z-score [7],PBM binding z-score [8],PBM binding z-score [9],PBM binding z-score [10],PBM binding z-score [11],PBM binding z-score [12],PBM binding z-score [13],PBM binding z-score [14],PBM binding z-score [15],PBM binding z-score [16],PBM binding z-score [17],PBM binding z-score [18],PBM binding z-score [19]
ATCGAAAGGTCGTGAGGTGAGTCTACAGAAAGGC,0.266,2.6,0.998,0.581,1.51,2.97,-0.0415,3.84,0.605,3.87,3.17,4.64,3.92,1.06,5.19,3.48,1.43,3.66,1.09
CTACCAAGGTGGACAAGGTCGTTGATTACTATTC,0.0779,0.0174,-1.17,0.143,0.0242,1.28,0.687,1.16,0.219,0.561,1,0.429,0.319,0.874,0.711,1.81,0.933,3,1.68
ACAGAGAGGTGATGAAGGTAACTCAGGCTATCAT,1.04,1.11,0.359,-0.0267,0.505,0.0565,0.268,0.393,0.478,0.825,0.584,0.531,0.832,-0.266,0.587,1.33,0.312,0.7,-0.222
GGAACGAGGCCATTCGAGTTGATAGCATGGCGAT,2.23,1.22,-0.239,-0.906,-0.779,1.73,0.561,-0.0585,-1.34,0.94,-0.135,0.361,0.706,2.13,-0.125,2.23,-0.443,1.43,1.7
TCGAGTAGGTTACCAATGGGGCAGTCAGCTTTCT,3.11,2.43,-0.721,-1.01,-0.432,-0.103,-1.34,0.0626,-1.21,0.908,0.628,1.29,0.257,0.0356,0.404,-0.0981,-1.12,-0.0931,-1.05
TATACAGGGTCAAACGCCAGAGTACGAATGTCGA,2.52,4.64,3.59,3.04,3.53,4.49,0.94,5.61,0.721,4.45,3.44,5.93,5.27,3.62,6.88,3.56,0.861,5,4.28
GCTCGGAGGACAAGGTCTGAGCTTTGTCCGTAGA,-0.275,-0.493,-0.968,-1.01,-0.929,-0.656,-0.919,-0.399,-1.72,0.963,0.301,-0.104,0.27,-0.359,-0.785,0.705,-0.422,-0.681,-0.592
TCGAGTAGGTTTCCAATGGGGCATTCAGCTTTCT,1.53,0.378,-1.11,-0.734,-1.12,-0.503,-1.03,-0.636,-1.26,-0.326,-0.0582,-0.76,-0.806,0.449,-0.581,-0.683,-0.262,-0.464,-0.443
